{"source": "the supplement of paper PMC11006884", "note": "About 6,500 targets were measured; listed, in parts, are those with a hit and a random draw of the rest. About 2% of all pairs of compound and target were hits. Unmarked numbers belong to inactive results.", "data": [{"compound": "COC(=O)C#Cc1ccccc1 [methyl 3-phenylpropiolate]", "assay": "log2 ratio of iodoacetamide-alkyne labeling of the cysteine site, DMSO over compound (competition); higher = stronger covalent engagement of the cysteine by the compound, active = 1 or more", "details": "500 µM; treatment time 1 h; system: HEK293T cell lysate", "procedure,_shortened": "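After 1 h at ambient temperature with vehicle or electrophile (500 µM), HEK293T lysate (2 mg/mL) was labelled for 1 h with iodoacetamide alkyne and clicked to sCIP-TMT reagents. Pooled samples were trypsin-digested overnight at 37 °C, streptavidin-enriched, acid-eluted and analysed by Orbitrap Eclipse LC-MS/MS with FAIMS, then quantified in FragPipe over three replicates with duplicate channels. A cysteine's log2 competition ratio is its mean control-channel over mean compound-channel reporter intensity. Cysteines quantified in only one replicate were not included.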", "values": [{"target": "UBE2O C406 (UniProt Q9C0C9)", "sequence (Q9C0C9 whole entry, looked up)": "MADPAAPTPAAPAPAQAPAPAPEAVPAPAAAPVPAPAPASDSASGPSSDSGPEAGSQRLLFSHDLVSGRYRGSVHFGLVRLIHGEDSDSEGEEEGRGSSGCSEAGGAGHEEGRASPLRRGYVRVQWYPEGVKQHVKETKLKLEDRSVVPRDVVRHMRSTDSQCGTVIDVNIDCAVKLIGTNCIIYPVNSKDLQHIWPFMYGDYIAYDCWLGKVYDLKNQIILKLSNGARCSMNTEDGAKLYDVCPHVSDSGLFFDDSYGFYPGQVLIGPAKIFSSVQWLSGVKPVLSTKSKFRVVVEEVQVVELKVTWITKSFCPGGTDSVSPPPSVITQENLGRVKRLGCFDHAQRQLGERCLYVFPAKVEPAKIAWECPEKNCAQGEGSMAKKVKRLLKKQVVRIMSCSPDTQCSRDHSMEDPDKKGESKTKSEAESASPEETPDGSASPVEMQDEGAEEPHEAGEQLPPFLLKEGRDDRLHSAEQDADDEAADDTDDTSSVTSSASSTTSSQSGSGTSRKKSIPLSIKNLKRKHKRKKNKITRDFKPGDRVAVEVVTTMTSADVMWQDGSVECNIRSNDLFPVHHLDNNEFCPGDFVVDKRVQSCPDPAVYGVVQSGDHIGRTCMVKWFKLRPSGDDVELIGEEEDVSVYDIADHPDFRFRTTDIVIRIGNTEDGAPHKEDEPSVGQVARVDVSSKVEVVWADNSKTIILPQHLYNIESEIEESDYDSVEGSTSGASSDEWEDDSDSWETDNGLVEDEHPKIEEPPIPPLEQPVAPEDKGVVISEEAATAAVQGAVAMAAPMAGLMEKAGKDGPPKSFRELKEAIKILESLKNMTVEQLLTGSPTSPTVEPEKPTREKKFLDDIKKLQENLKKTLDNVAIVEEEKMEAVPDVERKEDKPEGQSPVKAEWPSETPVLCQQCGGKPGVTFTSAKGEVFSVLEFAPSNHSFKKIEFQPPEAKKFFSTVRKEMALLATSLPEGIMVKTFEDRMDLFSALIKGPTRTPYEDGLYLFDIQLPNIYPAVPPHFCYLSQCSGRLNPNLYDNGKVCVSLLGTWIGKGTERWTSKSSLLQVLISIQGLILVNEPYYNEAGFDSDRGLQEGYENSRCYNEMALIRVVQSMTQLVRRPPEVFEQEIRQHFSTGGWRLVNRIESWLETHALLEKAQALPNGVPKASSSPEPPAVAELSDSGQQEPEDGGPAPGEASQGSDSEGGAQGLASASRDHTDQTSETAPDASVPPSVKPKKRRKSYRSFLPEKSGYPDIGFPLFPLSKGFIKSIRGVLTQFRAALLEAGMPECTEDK", "log2 ratio of iodoacetamide-alkyne labeling": "1.46 (active)"}, {"target": "SPATA5L1 C309 (UniProt Q9BVQ7)", "sequence (Q9BVQ7 whole entry, looked up)": "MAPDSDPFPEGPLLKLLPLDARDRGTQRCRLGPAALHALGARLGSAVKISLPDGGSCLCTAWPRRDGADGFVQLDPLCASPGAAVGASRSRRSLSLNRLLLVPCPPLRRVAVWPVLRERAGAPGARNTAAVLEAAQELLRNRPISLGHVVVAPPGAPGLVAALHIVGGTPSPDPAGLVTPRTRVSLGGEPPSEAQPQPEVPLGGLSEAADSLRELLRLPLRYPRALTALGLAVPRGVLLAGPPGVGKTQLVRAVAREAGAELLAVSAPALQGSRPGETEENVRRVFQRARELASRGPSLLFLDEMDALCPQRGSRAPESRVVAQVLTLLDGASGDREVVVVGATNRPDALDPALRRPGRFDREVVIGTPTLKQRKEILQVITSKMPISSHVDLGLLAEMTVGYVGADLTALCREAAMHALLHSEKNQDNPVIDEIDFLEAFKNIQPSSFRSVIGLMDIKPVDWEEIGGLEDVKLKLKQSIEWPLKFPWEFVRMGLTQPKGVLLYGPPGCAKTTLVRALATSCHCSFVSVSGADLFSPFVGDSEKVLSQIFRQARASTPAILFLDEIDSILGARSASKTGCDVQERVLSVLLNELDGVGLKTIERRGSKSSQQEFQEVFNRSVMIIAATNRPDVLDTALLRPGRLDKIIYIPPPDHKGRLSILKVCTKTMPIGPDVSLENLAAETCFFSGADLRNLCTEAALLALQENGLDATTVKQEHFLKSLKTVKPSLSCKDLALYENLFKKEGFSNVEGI", "log2 ratio of iodoacetamide-alkyne labeling": "1.11 (active)"}, {"target": "PNO1 C64 (UniProt Q9NRX1)", "log2 ratio of iodoacetamide-alkyne labeling": 0.367}, {"target": "UniProt Q9BXJ9_C465", "log2 ratio of iodoacetamide-alkyne labeling": 0.109}, {"target": "SAR1A C178 (UniProt Q9NR31)", "sequence (Q9NR31 whole entry, looked up)": "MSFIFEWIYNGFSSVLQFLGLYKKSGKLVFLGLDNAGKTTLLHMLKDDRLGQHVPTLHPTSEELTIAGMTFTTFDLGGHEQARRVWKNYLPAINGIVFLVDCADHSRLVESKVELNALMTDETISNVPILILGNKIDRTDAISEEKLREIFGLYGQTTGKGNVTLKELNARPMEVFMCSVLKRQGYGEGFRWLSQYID", "log2 ratio of iodoacetamide-alkyne labeling": 0.0354}, {"target": "PRPF19 C230 (UniProt Q9UMS4)", "sequence (Q9UMS4 whole entry, looked up)": "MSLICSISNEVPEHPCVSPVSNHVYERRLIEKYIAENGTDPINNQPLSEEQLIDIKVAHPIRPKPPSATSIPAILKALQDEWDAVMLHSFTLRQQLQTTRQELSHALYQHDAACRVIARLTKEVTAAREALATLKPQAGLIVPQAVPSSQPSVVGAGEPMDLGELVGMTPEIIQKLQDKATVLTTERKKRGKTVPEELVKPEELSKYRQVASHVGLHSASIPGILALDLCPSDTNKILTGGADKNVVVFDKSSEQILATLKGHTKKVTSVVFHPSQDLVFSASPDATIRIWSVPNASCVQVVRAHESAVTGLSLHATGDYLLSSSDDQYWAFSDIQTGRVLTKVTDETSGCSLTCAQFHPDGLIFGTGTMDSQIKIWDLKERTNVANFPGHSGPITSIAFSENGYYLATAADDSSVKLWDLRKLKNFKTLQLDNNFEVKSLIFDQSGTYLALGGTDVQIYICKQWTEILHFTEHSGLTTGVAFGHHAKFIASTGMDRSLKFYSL", "log2 ratio of iodoacetamide-alkyne labeling": 0.231}, {"target": "SAE1 C214 (UniProt Q9UBE0)", "log2 ratio of iodoacetamide-alkyne labeling": 0.502}, {"target": "UniProt Q9BVS4_C449", "log2 ratio of iodoacetamide-alkyne labeling": "1.18 (active)"}, {"target": "LSM7 C76 (UniProt Q9UK45)", "log2 ratio of iodoacetamide-alkyne labeling": 0.0557}, {"target": "TRABD C287 (UniProt Q9H4I3)", "log2 ratio of iodoacetamide-alkyne labeling": 0.0519}, {"target": "ACTR6 C339 (UniProt Q9GZN1)", "log2 ratio of iodoacetamide-alkyne labeling": 0.248}, {"target": "TES C196 (UniProt Q9UGI8)", "log2 ratio of iodoacetamide-alkyne labeling": 0.308}, {"target": "BAZ1B C953 (UniProt Q9UIG0)", "log2 ratio of iodoacetamide-alkyne labeling": "1.28 (active)"}, {"target": "NUDT5 C76 (UniProt Q9UKK9)", "log2 ratio of iodoacetamide-alkyne labeling": 0.157}, {"target": "KCTD3 C606 (UniProt Q9Y597)", "log2 ratio of iodoacetamide-alkyne labeling": "1.08 (active)"}, {"target": "SLC4A1AP C730 (UniProt Q9BWU0)", "log2 ratio of iodoacetamide-alkyne labeling": "1.48 (active)"}, {"target": "DDX56 C286 (UniProt Q9NY93)", "sequence (Q9NY93 whole entry, looked up)": "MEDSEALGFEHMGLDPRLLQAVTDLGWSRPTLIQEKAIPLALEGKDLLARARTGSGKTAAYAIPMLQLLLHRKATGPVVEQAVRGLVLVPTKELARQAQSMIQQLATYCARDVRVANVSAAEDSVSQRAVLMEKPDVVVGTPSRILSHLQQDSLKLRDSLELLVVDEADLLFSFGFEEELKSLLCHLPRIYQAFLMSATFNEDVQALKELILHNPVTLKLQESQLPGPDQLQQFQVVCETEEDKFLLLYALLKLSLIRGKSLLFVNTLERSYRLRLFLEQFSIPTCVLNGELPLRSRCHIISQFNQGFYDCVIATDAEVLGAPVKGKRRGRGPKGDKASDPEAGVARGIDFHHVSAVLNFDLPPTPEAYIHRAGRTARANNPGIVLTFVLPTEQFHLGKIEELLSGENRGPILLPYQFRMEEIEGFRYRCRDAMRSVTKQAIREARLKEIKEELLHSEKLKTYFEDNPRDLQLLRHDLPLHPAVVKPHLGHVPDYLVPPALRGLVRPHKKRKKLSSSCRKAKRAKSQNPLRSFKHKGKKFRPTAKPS", "log2 ratio of iodoacetamide-alkyne labeling": 0.51}, {"target": "RACGAP1 C419 (UniProt Q9H0H5)", "log2 ratio of iodoacetamide-alkyne labeling": 0.303}, {"target": "ANAPC1 C1412 (UniProt Q9H1A4)", "log2 ratio of iodoacetamide-alkyne labeling": 0.0508}, {"target": "ATXN10 C356 (UniProt Q9UBB4)", "log2 ratio of iodoacetamide-alkyne labeling": "1.32 (active)"}, {"target": "CHCHD3 C112 (UniProt Q9NX63)", "log2 ratio of iodoacetamide-alkyne labeling": 0.0891}, {"target": "TNKS1BP1 C1296 (UniProt Q9C0C2)", "log2 ratio of iodoacetamide-alkyne labeling": 0.451}, {"target": "BRD7 C338 (UniProt Q9NPI1)", "log2 ratio of iodoacetamide-alkyne labeling": "1.01 (active)"}, {"target": "GPN3 C219 (UniProt Q9UHW5)", "log2 ratio of iodoacetamide-alkyne labeling": 0.0998}, {"target": "NOP16 C36 (UniProt Q9Y3C1)", "log2 ratio of iodoacetamide-alkyne labeling": "1.12 (active)"}, {"target": "PPAN C432 (UniProt Q9NQ55)", "log2 ratio of iodoacetamide-alkyne labeling": 0.73}, {"target": "UniProt Q9C0E8_C149", "log2 ratio of iodoacetamide-alkyne labeling": 0.125}, {"target": "DDX52 C536 (UniProt Q9Y2R4)", "log2 ratio of iodoacetamide-alkyne labeling": 0.566}, {"target": "UNC93B1 C583 (UniProt Q9H1C4)", "log2 ratio of iodoacetamide-alkyne labeling": "2.06 (active)"}, {"target": "GPHN C419 (UniProt Q9NQX3)", "sequence (Q9NQX3 whole entry, looked up)": "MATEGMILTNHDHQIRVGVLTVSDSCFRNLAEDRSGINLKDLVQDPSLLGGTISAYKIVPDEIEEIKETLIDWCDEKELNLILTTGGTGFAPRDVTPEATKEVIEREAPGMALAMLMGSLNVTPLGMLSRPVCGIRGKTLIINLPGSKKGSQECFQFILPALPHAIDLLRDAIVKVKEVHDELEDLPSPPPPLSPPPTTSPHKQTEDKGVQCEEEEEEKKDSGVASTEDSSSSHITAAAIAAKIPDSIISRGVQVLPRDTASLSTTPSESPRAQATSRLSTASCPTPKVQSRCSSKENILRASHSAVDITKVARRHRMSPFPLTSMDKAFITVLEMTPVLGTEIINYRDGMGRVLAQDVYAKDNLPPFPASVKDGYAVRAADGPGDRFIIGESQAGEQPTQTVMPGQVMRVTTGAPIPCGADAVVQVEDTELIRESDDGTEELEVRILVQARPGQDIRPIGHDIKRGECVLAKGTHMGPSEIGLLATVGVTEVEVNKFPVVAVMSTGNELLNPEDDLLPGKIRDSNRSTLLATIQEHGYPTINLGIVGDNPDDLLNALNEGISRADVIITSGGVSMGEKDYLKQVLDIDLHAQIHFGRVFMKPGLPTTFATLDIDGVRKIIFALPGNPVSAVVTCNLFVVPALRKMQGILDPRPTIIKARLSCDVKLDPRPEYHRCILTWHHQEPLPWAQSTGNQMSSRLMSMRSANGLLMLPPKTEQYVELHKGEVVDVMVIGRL", "log2 ratio of iodoacetamide-alkyne labeling": 0.38}, {"target": "UniProt Q9NSY1_C912", "log2 ratio of iodoacetamide-alkyne labeling": 0.827}, {"target": "UniProt Q9Y3U8_C48", "log2 ratio of iodoacetamide-alkyne labeling": 0.297}, {"target": "RDH14 C97 (UniProt Q9HBH5)", "log2 ratio of iodoacetamide-alkyne labeling": 0.228}, {"target": "BICC1 C621 (UniProt Q9H694)", "sequence (Q9H694 whole entry)": "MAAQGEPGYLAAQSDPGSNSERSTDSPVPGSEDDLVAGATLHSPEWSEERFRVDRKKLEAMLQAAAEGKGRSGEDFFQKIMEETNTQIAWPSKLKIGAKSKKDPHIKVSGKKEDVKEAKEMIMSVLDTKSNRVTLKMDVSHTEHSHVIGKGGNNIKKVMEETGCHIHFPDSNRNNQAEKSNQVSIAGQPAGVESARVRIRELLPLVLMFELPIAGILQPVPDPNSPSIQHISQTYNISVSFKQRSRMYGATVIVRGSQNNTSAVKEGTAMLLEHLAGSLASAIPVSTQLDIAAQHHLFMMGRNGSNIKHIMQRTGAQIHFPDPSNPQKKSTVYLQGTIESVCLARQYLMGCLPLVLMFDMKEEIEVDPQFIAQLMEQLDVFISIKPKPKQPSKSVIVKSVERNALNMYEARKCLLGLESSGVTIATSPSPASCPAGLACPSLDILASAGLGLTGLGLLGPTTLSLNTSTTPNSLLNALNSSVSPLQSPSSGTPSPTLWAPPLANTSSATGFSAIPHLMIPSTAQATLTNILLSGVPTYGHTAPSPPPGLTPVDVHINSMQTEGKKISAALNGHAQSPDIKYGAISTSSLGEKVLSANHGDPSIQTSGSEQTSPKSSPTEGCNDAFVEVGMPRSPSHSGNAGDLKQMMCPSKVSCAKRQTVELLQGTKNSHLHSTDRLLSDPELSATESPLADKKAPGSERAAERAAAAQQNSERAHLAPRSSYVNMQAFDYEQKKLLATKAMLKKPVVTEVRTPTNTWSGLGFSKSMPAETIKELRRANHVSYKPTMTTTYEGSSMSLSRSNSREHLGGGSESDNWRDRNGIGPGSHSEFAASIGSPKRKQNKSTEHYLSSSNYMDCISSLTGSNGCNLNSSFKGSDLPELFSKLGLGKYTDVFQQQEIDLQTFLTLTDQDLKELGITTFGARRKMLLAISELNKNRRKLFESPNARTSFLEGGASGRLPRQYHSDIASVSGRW", "log2 ratio of iodoacetamide-alkyne labeling": 0.525}, {"target": "UniProt Q9NPA3_C62", "log2 ratio of iodoacetamide-alkyne labeling": 0.293}, {"target": "UBQLN4 C29 (UniProt Q9NRR5)", "log2 ratio of iodoacetamide-alkyne labeling": "1.12 (active)"}, {"target": "ANKFY1 C460 (UniProt Q9P2R3)", "log2 ratio of iodoacetamide-alkyne labeling": "1.44 (active)"}, {"target": "RABGAP1 C1026 (UniProt Q9Y3P9)", "log2 ratio of iodoacetamide-alkyne labeling": -0.252}, {"target": "LARS C554 (UniProt Q9P2J5)", "log2 ratio of iodoacetamide-alkyne labeling": "1.74 (active)"}, {"target": "CTSZ C92 (UniProt Q9UBR2)", "log2 ratio of iodoacetamide-alkyne labeling": -0.349}]}]}
